Experimental findings from PubChem BioAssay (EPA / NIEHS) are described below.

SMILES strings stand for the structures. Inconclusive results are not listed. Active and inactive are the calls of the source. How the source made its calls, unless noted: active means hit-call score of the fitted dose curve at least 0.9, where 1 is the maximum; inactive means score below 0.9.

The nature of assay [1]: CCTE_Shafer_MEA_dev_firing_rate_mean: CCTE's Neural Network Formation Assay for Mean Firing Rate, Shafer Lab (AID 2284031). In outline:
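Primary rat cortical neurons on 48-well MEA plates, exposed from plating day 0 with dosing renewed on DIV 5 and 9. Mean well firing rate over active electrodes, recorded days 5, 7, 9, 12, summarised as trapezoidal AUC.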

The nature of assay [2]: CCTE_Shafer_MEA_dev_per_burst_spike_percent: CCTE's Neural Network Formation Assay for Percent of Spikes in a Burst, Shafer Lab (AID 2284032). In outline:
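Rat primary cortical neurons on 16-electrode MEA wells, dosed from plating day 0 for 12 days with renewal on DIV 5 and 9; spikes-in-bursts percentage averaged over bursting electrodes, collapsed as AUC across days 5, 7, 9, 12; loss direction versus DMSO.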

The nature of assay [3]: CCTE_Shafer_MEA_dev_active_electrodes_number: CCTE's Neural Network Formation Assay for Number of Active Electrodes, Shafer Lab (AID 2284040; active means hit-call score of the fitted dose curve at least 0.9, where 1 is the maximum;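 on AC50: potency for loss of active electrodes versus DMSO so lower counts are hits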). In outline: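 Primary rat cortical neurons on 16-electrode MEA wells, exposed from day 0 through day 12 with compound renewed at DIV 5 and 9 feeds. Active electrodes (mean firing ≥5 spikes/min) counted at DIV 5, 7, 9, 12; trapezoidal AUC across days, loss-of-signal versus DMSO.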

Assay [4] can be described thus: CCTE_Shafer_MEA_dev_burst_rate: CCTE's Neural Network Formation Assay for Burst Rate, Shafer Lab (AID 2284042). In outline:
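Developmental network assay measuring how 12-day exposure of rat cortical neuron cultures alters bursting on extracellular MEA recordings. Values are AUC of well-mean burst rate across four recording days, relative to DMSO vehicle.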

Assay [5] concerns the target Estrogen receptor (Homo sapiens) (UniProt P03372). The experiment in a line: CCTE_Deisenroth_AIME_384WELL_LUC_Inactive: CCTE's 384-well Estrogen Receptor Transactivation Assay without AIME metabolic competence (ERTA luciferase; metabolism negative), Deisenroth Lab (AID 2284038; active means hit-call score of the fitted dose curve at least 0.9, where 1 is the maximum;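 further: VM7Luc4E2 breast cells given medium preincubated 2 h with S9-free microspheres; hits raise estrogen receptor luciferase signal so potencies reflect agonists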). In outline: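 Metabolism-negative mode: chemicals (10-point, 0.002–200 uM) held 2 h with alginate-water microspheres, then conditioned medium applied to VM7Luc4E2 cells for 24 h. Luciferase induction referenced to 17beta-estradiol.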

The target is the same in assay [6]. The experiment in a line: CCTE_Deisenroth_AIME_384WELL_LUC_Shift: CCTE's 384-well Estrogen Receptor Transactivation Assay with AIME metabolic competence data shift (ERTA luciferase; difference in metabolism positive and negative), Deisenroth Lab (AID 2284041).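 Further: shift is response with S9 minus without S9 so positive means metabolism raised ER signal.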 In outline: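 Here, parent compounds undergo 2 h phase I metabolism by PB/BNF-induced rat S9 before 24 h transactivation in VM7Luc4E2 cells; the curve models S9-positive minus S9-negative response over a 10-point series.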

Assay [7] has the same target. The experiment in a line: CCTE_Deisenroth_AIME_96WELL_LUC_Active: CCTE's 96-well Estrogen Receptor Transactivation Assay with AIME metabolic competence (ERTA luciferase; metabolism positive), Deisenroth Lab (AID 2284023; active means hit-call score of the fitted dose curve at least 0.9, where 1 is the maximum). In outline: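 Chemicals pre-incubated 2 h with alginate-immobilized phenobarbital/beta-naphthoflavone-induced male Sprague Dawley rat liver S9, then medium transferred to VM7Luc4E2 cells for 24 h luciferase read-out. 10-point series 0.002 - 200 uM; fitted relative to 17beta-estradiol.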

For assay [8] the target is unchanged. The experiment in a line: CCTE_Deisenroth_AIME_96WELL_LUC_Inactive: CCTE's 96-well Estrogen Receptor Transactivation Assay without AIME metabolic competence (ERTA luciferase; metabolism negative), Deisenroth Lab (AID 2284025; active means hit-call score of the fitted dose curve at least 0.9, where 1 is the maximum). In outline:
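VM7Luc4E2 breast cells, luciferase read 24 h after dosing with medium pre-incubated 2 h on alginate-water lids (metabolism negative). 10-point series 0.002–200 uM, single technical replicate, n≥4; fit relative to 17beta-estradiol.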

Assay [9] is described as follows: CCTE_Deisenroth_AIME_96WELL_CTox_Active: Cytotoxicity Assessment (CTOX) in CCTE's 96-well Estrogen Receptor Transactivation Assay with AIME metabolic competence (metabolism positive), Deisenroth Lab (AID 2284028; active means hit-call score of the fitted dose curve at least 0.9, where 1 is the maximum). In outline: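 Chemicals (0.002–200 uM) were first incubated 2 h with alginate-immobilized phenobarbital/beta-naphthoflavone-induced male rat liver S9; conditioned medium then went onto VM7Luc4E2 cells for 24 h, with viability read by protease-substrate fluorescence, fitted bidirectionally.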

Assay [10] can be described thus: CCTE_Deisenroth_AIME_96WELL_CTox_Inactive: Cytotoxicity Assessment (CTOX) in CCTE's 96-well Estrogen Receptor Transactivation Assay without AIME metabolic competence (metabolism negative), Deisenroth Lab (AID 2284029; active means hit-call score of the fitted dose curve at least 0.9, where 1 is the maximum). In outline: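 Chemicals (0.002 - 200 uM, 10 points) incubated 2 h with alginate-water microspheres (no S9), then medium moved onto VM7Luc4E2 cells for 24 h. Viability by protease-substrate cleavage to fluorescent probe; bidirectional fitting.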

The nature of assay [11]: CCTE_Deisenroth_AIME_384WELL_CTox_Inactive: Cytotoxicity Assessment (CTOX) in CCTE's 384-well Estrogen Receptor Transactivation Assay without AIME metabolic competence (metabolism negative), Deisenroth Lab (AID 2284039; active means hit-call score of the fitted dose curve at least 0.9, where 1 is the maximum;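 further: cell viability via live-cell protease substrate cleaved to fluorescent probe; cells exposed 24 h to medium preincubated 2 h with alginate-water beads without S9; loss of fluorescence signal means loss of viability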). In outline:
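Fluorescence from a live-cell protease substrate, read after 24 h in VM7Luc4E2 cells, indicated viability. Test medium came from a 2 h AIME step without hepatic S9 (alginate-water microspheres); concentrations spanned 0.002 - 200 uM, single technical replicate per run.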

Chain of Estrogen receptor (Homo sapiens) (P03372 whole entry, looked up): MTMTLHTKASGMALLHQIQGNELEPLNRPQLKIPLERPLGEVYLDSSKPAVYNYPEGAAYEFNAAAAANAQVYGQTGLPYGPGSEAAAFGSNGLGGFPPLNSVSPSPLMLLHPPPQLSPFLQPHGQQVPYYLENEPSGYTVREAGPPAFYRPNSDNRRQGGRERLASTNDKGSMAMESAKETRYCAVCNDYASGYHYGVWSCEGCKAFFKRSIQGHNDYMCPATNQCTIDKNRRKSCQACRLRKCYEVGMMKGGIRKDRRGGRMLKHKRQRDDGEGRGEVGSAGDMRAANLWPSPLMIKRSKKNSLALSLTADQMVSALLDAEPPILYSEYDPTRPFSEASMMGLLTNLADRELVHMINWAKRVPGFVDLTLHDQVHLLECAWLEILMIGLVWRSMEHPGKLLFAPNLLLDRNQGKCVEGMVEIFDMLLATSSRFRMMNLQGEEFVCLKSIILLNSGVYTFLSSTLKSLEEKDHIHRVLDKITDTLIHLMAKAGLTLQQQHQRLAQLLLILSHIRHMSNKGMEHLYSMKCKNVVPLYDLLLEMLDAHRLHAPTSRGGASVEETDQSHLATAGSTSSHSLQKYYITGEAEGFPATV

With `CCN(CCO)S(=O)(=O)C(F)(F)C(F)(F)C(F)(F)C(F)(F)C(F)(F)C(F)(F)C(F)(F)C(F)(F)F`, the compound was called inactive in [1], in assay [2], in assay [3] and in assay [4].

As to `CNS(=O)(=O)C(F)(F)C(F)(F)C(F)(F)C(F)(F)C(F)(F)C(F)(F)C(F)(F)C(F)(F)F`, the compound was called inactive in assay [1], in assay [2], in [3] and in [4].

For `O=C(c1ccccc1)c1ccc(O)cc1O`, the AC50 (usually the concentration giving half of the maximal activity seen) in assay [5] was 40.3 µM (active). Also, in assay [6], the result was inactive.

On to `C=CC(=O)OCCC(F)(F)C(F)(F)C(F)(F)C(F)(F)F`, for which the outcome in assay [1], in [2], in assay [3] and in assay [4] was inactive.

`Cc1ccc(O)c(-n2nc3ccccc3n2)c1`: the figures for the AC50 in assay [7], in [8] and in assay [5] were 21.7 µM (active), 10.2 µM (active) and 38.2 µM (active), respectively. Moreover, the result in assay [9], in assay [10] and in assay [6] was inactive.

`NC(=O)C(F)(F)C(F)(F)C(F)(F)C(F)(F)C(N)=O`: the result in [1], in [2], in [3] and in [4] was inactive.

For `OCC(O)CC(F)(F)C(F)(F)C(F)(F)C(F)(F)F` (stereo not given), the compound was classed as inactive in assay [1], in assay [2], in assay [3] and in assay [4].

Consider `FC(F)(F)C(F)(F)C(F)(F)C(F)(F)C(F)(F)C(F)(F)C(F)(F)CCI`, for which the outcome in assay [1], in [2], in assay [3] and in [4] was inactive.

Regarding `CCCCOC(=O)C(C)O` (stereo not given), the call in assay [5], in [11] and in [6] was inactive.

On to `NC(O)(C(F)(F)F)C(F)(F)F`, for which the outcome in assay [1], in assay [2], in assay [3] and in [4] was inactive.

For the compound `CCCCCCCC/C=C\CCCCCCCC(=O)OCC(O)CO` (stereo not given), the outcome in assay [5], in assay [11] and in assay [6] was inactive.

In the case of `OCC(F)(F)C(F)(F)C(F)(F)C(F)(F)C(F)(F)C(F)(F)C(F)(F)C(F)(F)CO`, the compound was called inactive in assay [1], in assay [2] and in assay [4]. Further, the AC50 in assay [3] was 15 µM (active).

With `NC(=O)C(F)(F)C(F)(F)C(F)(F)F`, the compound was called inactive in [1], in assay [2] and in assay [4].

`O=C1C=CC(=O)N1c1ccccc1`: the result in assay [5], in [11] and in [6] was inactive.

As to `OCC1CCCO1` (stereo not given), the call in [5] and in assay [6] was inactive.

Regarding `OC(O)C(F)(F)C(F)(F)F`, the result in assay [1], in [2] and in assay [4] was inactive.

As to `NC(=O)C(F)(F)C(F)(F)C(F)(F)C(F)F`, the result in assay [1], in assay [2] and in assay [4] was inactive.
